Data reported in PubChem BioAssay (NCI).
“And” between values parts separate entries of the source, which are not always exact repeats. Identical values can stand only once. The panel holds about 83,000 compounds, 20% with a hit somewhere; the sample as a whole holds those more often.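 Single-concentration screen, 48 h exposure, 96-well plates. Endpoint: percent growth. Below 10 = active.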 The source made the active and inactive calls.

Key:
Test in all cases: NCI-60 one-dose screen, 48 h (100 = growth as untreated, 0 = no growth, -100 = all killed)
Conditions in all cases: 10 µM unless noted
UACC-62 melanoma = test system: UACC-62 melanoma
SNB-75 CNS = test system: SNB-75 CNS
SNB-19 CNS = test system: SNB-19 CNS
PC-3 prostate = test system: PC-3 prostate
SK-MEL-5 melanoma = test system: SK-MEL-5 melanoma
LOX IMVI melanoma = test system: LOX IMVI melanoma
SK-MEL-28 melanoma = test system: SK-MEL-28 melanoma
HT29 colon = test system: HT29 colon
U251 CNS = test system: U251 CNS
HCT-15 colon = test system: HCT-15 colon

With `C[C@]12CC[C@@H]3c4cc(Br)c(O)c(Br)c4CC[C@H]3[C@@H]1CC(Br)C2=O` (some centres undefined) the growth (UACC-62 melanoma) was -79.5% [100 µM] (active) and -97.9% [100 µM] (active).
With `Oc1ccc2ccccc2c1C1NN=C(c2ccccc2)S1` (centres undefined) the growth (SNB-75 CNS) was 41.8% (inactive), the growth (SNB-19 CNS) was 23.6% (inactive) and the growth (PC-3 prostate) was 27.7% (inactive). The growth (SK-MEL-5 melanoma) was 11.6% (inactive), the growth (LOX IMVI melanoma) was 13.8% (inactive) and the growth (SK-MEL-28 melanoma) was 23% (inactive).
`Cc1cc(N2CCCC2)c([N+](=O)[O-])cc1[N+](=O)[O-]` was tested, and the growth (UACC-62 melanoma) was 64.5% [100 µM] (inactive) and 32.1% [100 µM] (inactive).
In the case of `C=C1C(=O)OC2/C=C(/C)C3(O)OC(C)(CC(OC(=O)C(C)C)C12)CC3OC(C)=O` (centres undefined), the growth (UACC-62 melanoma) is reported as -93% [100 µM] (active).
`NC(=O)c1[nH]cnc1/N=N/SCC(N)C(=O)O` (centres undefined) was tested, and the growth (UACC-62 melanoma) was 6.63% [100 µM] (active) and 4.02% [100 µM] (active).
With `Oc1ccccc1/C=N/Nc1nc2ccccc2s1` the growth (HT29 colon) was 105% (inactive), the growth (SNB-75 CNS) was 45.6% (inactive) and the growth (SNB-19 CNS) was 51.4% (inactive). The growth (U251 CNS) was 45.3% (inactive), the growth (PC-3 prostate) was 34.6% (inactive) and the growth (SK-MEL-5 melanoma) was 48.8% (inactive). The growth (LOX IMVI melanoma) was 37.2% (inactive) and the growth (SK-MEL-28 melanoma) was 83.3% (inactive).
`COC(=O)[C@@H]1CCCN1C(=O)[C@@H]1CCCN1C(=O)[C@@H](Cc1c[nH]c2ccccc12)NC(=S)Nc1cc(C(F)(F)F)cc(C(F)(F)F)c1` was tested, and the growth (HCT-15 colon) was 74.6% (inactive), the growth (SNB-75 CNS) was 32.7% (inactive) and the growth (SNB-19 CNS) was 69.3% (inactive). For the same compound, the growth (PC-3 prostate) was 43.4% (inactive), the growth (UACC-62 melanoma) was 58.1% (inactive) and the growth (LOX IMVI melanoma) was 23.3% (inactive). The growth (SK-MEL-28 melanoma) was 33.7% (inactive).
For `COc1ncc(F)c(OC)n1`, the growth (HT29 colon) was 104% (inactive), the growth (SNB-75 CNS) was 89.1% (inactive) and the growth (SNB-19 CNS) was 111% (inactive). The growth (PC-3 prostate) was 92.2% (inactive), the growth (SK-MEL-5 melanoma) was 97.5% (inactive) and the growth (UACC-62 melanoma) was 106% (inactive). For the same compound, the growth (LOX IMVI melanoma) was 102% (inactive) and the growth (SK-MEL-28 melanoma) was 107% (inactive).
`O=C1/C(=C/c2ccc(Cl)cc2)N=C(c2ccccc2)N1CCc1cccs1` was tested, and the growth (HCT-15 colon) was 10.2% (inactive), the growth (SNB-75 CNS) was 31.1% (inactive) and the growth (SNB-19 CNS) was 64.5% (inactive). For the same compound, the growth (PC-3 prostate) was 59% (inactive), the growth (SK-MEL-5 melanoma) was 84.7% (inactive) and the growth (UACC-62 melanoma) was 55.7% (inactive). For the same compound, the growth (LOX IMVI melanoma) was 30.1% (inactive) and the growth (SK-MEL-28 melanoma) was 77.4% (inactive).
With `C=CCCCCCCCCC(=O)[O-].C=CCCCCCCCCC(=O)[O-].[Zn+2]` the growth (SNB-19 CNS) was 100% (inactive).
For `CCOc1cc2c(cc1O)C(=O)C[C@@H]1[C@@H]2CC[C@]2(C)[C@@H](O)CC[C@@H]12`, the growth (UACC-62 melanoma) was 13.5% [100 µM] (inactive) and 0.709% [100 µM] (active).
With `Cc1nc(NC(=O)COc2cccc(/C=C3\COc4ccccc4C3=O)c2)sc1C` the growth (HCT-15 colon) was -63.8% (active), the growth (SNB-75 CNS) was 54.2% (inactive) and the growth (U251 CNS) was -100% (active). For the same compound, the growth (SK-MEL-5 melanoma) was -81.8% (active), the growth (UACC-62 melanoma) was -18.9% (active) and the growth (LOX IMVI melanoma) was -94.3% (active). The growth (SK-MEL-28 melanoma) was -61.2% (active).
With `COc1ccc(C2=C(N)c3ccccc3C2=O)cc1` the growth (UACC-62 melanoma) was 44.1% [100 µM] (inactive) and 22.1% [100 µM] (inactive).
`CC(=O)Oc1ccc2ccc(=O)oc2c1OC(C)=O` was tested, and the growth (UACC-62 melanoma) was 24.4% [100 µM] (inactive) and -66.3% [100 µM] (active).
For `Cc1ccc(C(=O)O[C@H](C(=O)O)[C@H](OC(=O)c2ccc(C)cc2)C(=O)O)cc1`, the growth (SNB-19 CNS) was 102% (inactive).
In the case of `COc1cc2c(cc1-c1coc3cc(OCC=C(C)C)ccc3c1=O)OCO2`, the growth (UACC-62 melanoma) is reported as 0.442% [100 µM] (active) and 1.53% [100 µM] (active).
`CC(=O)OCC1=C(C)C[C@H]([C@@H](COC(C)=O)C2CCC3C4C[C@H]5O[C@]56CC=CC(=O)[C@]6(C)C4CC[C@@]32C)OC1=O` (some centres undefined) was tested, and the growth (UACC-62 melanoma) was -91% [50 µM] (active) and -99.6% [50 µM] (active).
In the case of `CC(C)(C)[Si](C)(C)OC1[C@@H](COC(N)=O)O[C@@H](n2cnc3c(N)ncnc32)[C@H]1O[Si](C)(C)C(C)(C)C` (some centres undefined), the growth (HCT-15 colon) is reported as 88% (inactive), the growth (SNB-75 CNS) is reported as 99.4% (inactive) and the growth (U251 CNS) is reported as 82.7% (inactive). The growth (PC-3 prostate) was 18.4% (inactive), the growth (SK-MEL-5 melanoma) was 96.9% (inactive) and the growth (UACC-62 melanoma) was 85.5% (inactive). For the same compound, the growth (LOX IMVI melanoma) was 98.2% (inactive) and the growth (SK-MEL-28 melanoma) was 98.3% (inactive).
`N#CC1=C(N)OC(c2cccc([N+](=O)[O-])c2)C1(C#N)C#N` (centres undefined) was tested, and the growth (UACC-62 melanoma) was -52.1% [100 µM] (active) and -93.7% [100 µM] (active).
